Data on 47 sequences can be found in the supplement of paper PMC11417369.

Over roughly 25,000 sequences, “ln(normalized median fluorescence intensity)” has its median near 6.7; the highest 2% begin near 10. The entries come from a sample that favours the highest values as a whole.

For the test, the system named is PfHDP1 homeodomain (GST-tagged). Description: gcPBM binding intensity (ln(normalized median fluorescence intensity)); higher = stronger DNA binding. An outline of the steps:
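GST-tagged P. falciparum DNA-binding domains, expressed in E. coli (about 25 μg on average), were applied for 1 h to an Agilent 4 × 180k array of primer-extended double-stranded 36-bp intergenic genomic probes plus negative controls. The binding buffer was 1× PBS with 1% milk, 0.2 mg/ml BSA, 0.5% salmon testes DNA and 0.03% Triton X-100. Bound protein was detected with Alexa488 anti-GST antibody and scanned at 488 nm. Binding intensity is the highest Masliner-normalised natural-log median intensity across replicate spots of either probe orientation.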
On to “ACAAAACTTTTAAGAACACACAAAAATGTACTATCG [CACACA_site7245]”, for which the “gcPBM binding intensity (ln)” value is 6.17.
To TGATTCTAACTTATGGTGCAACATTATGGACACCGT belongs 10.5; to TCCATATGCAAACTGGTGCACAAGTAGCTTTTATAT, 10.8; to TATTTTTATTATATGGTGCATATATACATACATATA, 9.96.
For “TATTTTCATTTGCGCGCACACAATAATAATTTTTGG [CACACA_site3525]” the value was 8.28.
For “ATATATCTATAAAAGGCTTCCCACTTTTTTTGTCAA [TGCATGCA_negctrl_site332]” the value was 6.39.
With “AAATTATGAACATATTGTACATATATATATATATAT [XGTACX_site8269]”, the “gcPBM binding intensity (ln)” value was determined as 9.41.
To “ACTACGTGTCAAAAATATTAATTACAAATGAATAAA [GTGCAC_negctrl_site248]” belongs 6.08; to TTACATACAATTGGTGTGCACATATATATATATATA, 10.3; to TATTAATATATAGTAGTGCAATAAAGATATACTGAA, 9.67.
To TTTTTAATTTATTGTGTGCACACAACTATGAGTTTT belongs 10.3.
Turning to “CGTAATAAAAACAAATGTACATGACCTGGACAGGTT [XGTACX_site6560]”, the “gcPBM binding intensity (ln)” value was 6.4.
For “TATGAAATATCGTGCACACACGAATAATATAAGAAT [CACACA_site4842]” the value was 9.21; for TTTTTTGTTAAGTTGGTGCAAACAATAGTTATTGAC, 10.7.
For “TATACATATTTTATAGCACACAAATAATAATATGTA [CACACA_site8129]” the value was 6.63.
Regarding “CTTTTTTTAATGATAACACACATGTTGTGCATAGAC [CACACA_site3270]”, the “gcPBM binding intensity (ln)” value worked out at 10.7.
To “CGTAAATTTTTTAAAAGTACAAAAAGATACGAGAAA [XGTACX_site8722]” belongs 6.46; to “TTATCATTTGGACACGCACACACACCGAAAAAGAAA [CACACA_site8008]”, 7.13; to “CCTTTCCTTTTATAAGTGCATATAACAAATGTATAC [GTGCAC_site9872]”, 8.03.
For “TCAAAAGAATAATTGGTGCAAATTATATAATATAAT [GTGCAC_site9804]” the value was 10.5; for “TATTTACATTTATGTGCACACATTCCATTTGAAAGT [CACACA_site1954]”, 11.
For “TGTAGAAATGGGTGCACACACATATATAATATATAT [CACACA_site2507]” the value was 10.7; for “ACATATGAAAAATATGCATGCAAATATTATTTAACA [TGCATGCA_site802]”, 7.03.
As for CTTTATATATATTGCGTGCACATTTTTTTTTTTTTT, the “gcPBM binding intensity (ln)” value stood at 9.4.
For “TGTATGTATTTTCAATGTACATAAAAAAAAAAAAAA [XGTACX_site4397]” the value was 6.71.
Take “AAGAAAAAGACTTCATGAAAAAGAATTTTTTTAATT [TGCATGCA_negctrl_site473]”: the “gcPBM binding intensity (ln)” value stood at 5.86.
To “AAAAATATATATATATATATATATATATTATTTTTT [TGCATGCA_negctrl_site378]” belongs 7.
For “TAATATATCTATAATACACACTATTCTAATCACATA [CACACA_site6731]” the value was 6.49.
For “CAATTAAATATATGAACACACATGTGAACTTTCTAT [CACACA_site3977]” the value was 6.36.
With “TATTTTTTCTTTCATTGTACTTTTTTTTTGTTTTGT [XGTACX_site4081]”, the “gcPBM binding intensity (ln)” value turned out to be 6.8.
To “AAATTAATACATTATTGTACTTTTCATGTGCAGAAA [XGTACX_site8284]” belongs 8.11; to “ATACATAAAATTAAAACACACATTTTATTAAATACG [CACACA_site2167]”, 6.44.
For “CTTATGTGCATACCTACACACTTACCTATATTTATA [CACACA_site7411]” the value was 9.67.
To “TTTATTTTTAACAGTGCACACATAACTTAATTATAT [CACACA_site8681]” belongs 9.52.
Regarding “CTTGTCATTTGGCACACACACATGTATAGGTTATTA [CACACA_site5656]”, the “gcPBM binding intensity (ln)” value stood at 6.72.
“ATTTTTTTTTTTATGTGTACATATATTTTTTTAATT [XGTACX_site7921]”: the “gcPBM binding intensity (ln)” value is 7.04.
To AAAAAAAAAAAATGTGTGCACATTATTTCAACTTAA belongs 10; to “ATGTATGTTTGTTATGCACACAAATGCATCTTATTT [CACACA_site8861]”, 10.3.
As to “TTTTTTTTTTTTTTTTGTACATATTTTTAAACTATA [XGTACX_site2897]”, the “gcPBM binding intensity (ln)” value came out at 6.24.
For “TTTTAATTTATTTATGCACACATATATAATTACACA [CACACA_site8126]” the value was 10.1.
Regarding “TATAAAAATGTGCACACACACACATATTTATATTTA [CACACA_site6826]”, the “gcPBM binding intensity (ln)” value is 10.1.
To “AAACGAGAACATAATAAATACATAAATAAATAAATA [GTGCAC_negctrl_site433]” belongs 6.43.
To “TCATTAATCAGGTATGCATGCATAACTATTAAAAAT [TGCATGCA_site90]” belongs 6.46.
To “GTGTATTTGGTGCGCACACACATGCAAAAAGAAATA [CACACA_site4768]” belongs 9.15; to “TTTATTATATGCACACGTACATATAATATATATATA [XGTACX_site4108]”, 10.8; to “TAATAAAAAAAGTGCACACACATAATATTTATATAT [CACACA_site7548]”, 8.75.
Turning to “AAAAAAAAAATGAGCACACATAAATAAAAACAAACA [CACACA_site1573]”, the “gcPBM binding intensity (ln)” value came to 7.39.
